# Assay results reported in PubChem BioAssay (EPA / NIEHS).
# Records with an inconclusive call do not appear. The source made the active and inactive calls. Rule for the calls: active = hit-call score of the fitted dose curve at least 0.9, where 1 is the maximum; inconclusive = response in the unintended direction; inactive = score below 0.9.
# Molecular target: Bile acid receptor (Homo sapiens) (UniProt Q96RI1)
# Test: NVS_NR_hFXR_Antagonist: NovaScreen (NVS) Nuclear Receptor Binding Assay for human Farnesoid X Receptor Antagonism (FXR) (AID 2283350)
# Method in brief: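 Cell-free TR-FRET ligand-binding read-out on human FXR (NR1H4) in antagonist mode, measured 1 h after dosing. Primary screen in duplicate at 25 uM, actives retested in concentration series; signal loss scored versus DMSO.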
# Sequence of Bile acid receptor (Homo sapiens) (Q96RI1 whole entry, looked up): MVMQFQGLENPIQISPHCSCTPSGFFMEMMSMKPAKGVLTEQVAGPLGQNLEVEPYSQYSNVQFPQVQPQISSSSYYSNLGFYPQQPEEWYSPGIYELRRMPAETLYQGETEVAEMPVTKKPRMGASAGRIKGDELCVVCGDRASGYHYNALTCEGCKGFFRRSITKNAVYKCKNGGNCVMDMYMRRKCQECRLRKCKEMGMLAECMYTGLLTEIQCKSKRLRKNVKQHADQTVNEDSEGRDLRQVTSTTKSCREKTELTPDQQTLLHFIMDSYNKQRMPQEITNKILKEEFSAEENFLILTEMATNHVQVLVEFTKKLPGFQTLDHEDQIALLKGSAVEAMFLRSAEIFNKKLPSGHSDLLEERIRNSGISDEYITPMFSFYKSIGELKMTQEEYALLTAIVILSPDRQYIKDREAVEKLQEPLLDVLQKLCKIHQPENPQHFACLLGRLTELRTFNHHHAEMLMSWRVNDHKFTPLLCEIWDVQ
SMILES,outcome,AC50
CCNC(=O)NC(=O)C(C#N)=NOC,inactive,
COCc1cnc(C2=NC(C)(C(C)C)C(=O)N2)c(C(=O)O)c1 (stereo not drawn),,30.3 µM (active)
CC(C)C1(C)N=C(c2ncccc2C(=O)O)NC1=O (stereo not drawn),inactive,

# Molecular target: Estrogen receptor (Homo sapiens) (UniProt P03372)
# Sequence (P03372 whole entry, looked up, the tested form may be a part): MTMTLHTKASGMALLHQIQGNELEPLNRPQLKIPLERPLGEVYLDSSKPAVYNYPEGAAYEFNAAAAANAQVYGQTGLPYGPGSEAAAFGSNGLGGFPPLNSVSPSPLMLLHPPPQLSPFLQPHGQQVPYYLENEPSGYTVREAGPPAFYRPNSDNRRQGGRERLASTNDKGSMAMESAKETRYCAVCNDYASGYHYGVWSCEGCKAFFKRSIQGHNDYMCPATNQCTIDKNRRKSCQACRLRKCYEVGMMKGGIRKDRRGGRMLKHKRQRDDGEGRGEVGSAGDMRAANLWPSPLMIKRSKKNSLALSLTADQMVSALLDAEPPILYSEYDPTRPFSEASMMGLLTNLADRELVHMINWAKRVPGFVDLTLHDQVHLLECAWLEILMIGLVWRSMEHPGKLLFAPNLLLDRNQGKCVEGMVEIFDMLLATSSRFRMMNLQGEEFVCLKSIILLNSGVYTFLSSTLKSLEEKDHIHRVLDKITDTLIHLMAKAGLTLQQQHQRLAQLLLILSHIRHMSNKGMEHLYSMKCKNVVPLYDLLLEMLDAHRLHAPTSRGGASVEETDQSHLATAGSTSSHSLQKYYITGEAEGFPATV
# Test: OT_ER_ERaERa_0480: Odyssey Thera (OT) 8-hour HEK293T Protein-Complementation Assay for Estrogen Receptor-alpha/-alpha Homodimer (AID 2283351);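 note: rise in fluorescence from reassembled reporter fragments on ERα LBD homodimer in nucleus or whole cell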
# Method in brief: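 Binding reporter in which dimerisation of ERα LBD (aa 310-547) fusions reconstitutes a fluorescent reporter in HEK293T cells. Compounds incubated 8 h; mean fluorescence intensity increase versus DMSO scored.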
row,SMILES,outcome
1,CC(C)N1C(=O)N(c2ccccc2)CSC1=NC(C)(C)C,inactive
2,CCNC(=O)NC(=O)C(C#N)=NOC,inactive
3,O=P(O)(O)CCCl,inactive
4,CC1(C)CCC(=Cc2ccc(Cl)cc2)C1(O)Cn1cncn1 (stereo not drawn),inactive
5,COCc1cnc(C2=NC(C)(C(C)C)C(=O)N2)c(C(=O)O)c1 (stereo not drawn),inactive
6,O=c1n(Cl)c(=O)n(Cl)c(=O)n1Cl,inactive
7,C=C(C)CN(CC)c1c([N+](=O)[O-])cc(C(F)(F)F)cc1[N+](=O)[O-],inactive
8,Cc1cc(C)nc(Nc2ccccc2)n1,inactive
9,CO/N=C(/C1=NOCCO1)c1ccccc1Oc1ncnc(Oc2ccccc2Cl)c1F,inactive
10,CN/C(=N\[N+](=O)[O-])NCc1cnc(Cl)s1,inactive
11,Clc1cccc(C(Cl)(Cl)Cl)n1,inactive
12,CCSC(=O)N1CCCCCC1,inactive
13,CC(C)N1C(=O)c2ccccc2NS1(=O)=O,inactive
14,Cc1cnc(C2=NC(C)(C(C)C)C(=O)N2)c(C(=O)O)c1 (stereo not drawn),inactive
15,CCOc1nc(C(Cl)(Cl)Cl)ns1,inactive
16,CS(=O)(=O)c1ccc(C(=O)C2C(=O)CCCC2=O)c([N+](=O)[O-])c1,inactive

row,SMILES,outcome
1,COC(=O)NC(=S)Nc1ccccc1NC(=S)NC(=O)OC,inactive
2,Nc1c(Cl)c(F)nc(OCC(=O)O)c1Cl,inactive
3,COc1cc(Cl)c(OC)cc1Cl,inactive
4,COP(=O)(OC)O/C(C)=C/C(=O)N(C)C,inactive
5,Nc1c(Cl)c(Cl)nc(C(=O)O)c1Cl,inactive
6,CC(C)C1(C)N=C(c2ncccc2C(=O)O)NC1=O (stereo not drawn),inactive
7,O=C(O)c1c(Cl)ccc2cc(Cl)cnc12,inactive
8,CCC(C)n1c(=O)[nH]c(C)c(Br)c1=O (stereo not drawn),inactive
9,CC1(C)CON(Cc2ccccc2Cl)C1=O,inactive
10,N#CN=C1SCCN1Cc1ccc(Cl)nc1,inactive
11,CCOc1nc(F)cc2nc(S(=O)(=O)Nc3c(Cl)cccc3Cl)nn12,inactive
12,Cc1ccc(N=CN(C)C=Nc2ccc(C)cc2C)c(C)c1,inactive
13,COc1cc(OC)nc(NC(=O)NS(=O)(=O)c2ncccc2OCC(F)(F)F)n1,inactive
14,CS(=O)(=O)c1cc(C(F)(F)F)ccc1C(=O)c1cnoc1C1CC1,inactive
15,CNC(=O)N(C)c1nnc(C(C)(C)C)s1,inactive

# Molecular target: Estrogen receptor (Homo sapiens) + Estrogen receptor beta (Homo sapiens) (UniProt P03372+Q92731)
# Sequence (P03372 whole entry, looked up): as the sequence (P03372 whole entry, looked up, the tested form may be a part) above
# Sequence (Q92731 whole entry, looked up): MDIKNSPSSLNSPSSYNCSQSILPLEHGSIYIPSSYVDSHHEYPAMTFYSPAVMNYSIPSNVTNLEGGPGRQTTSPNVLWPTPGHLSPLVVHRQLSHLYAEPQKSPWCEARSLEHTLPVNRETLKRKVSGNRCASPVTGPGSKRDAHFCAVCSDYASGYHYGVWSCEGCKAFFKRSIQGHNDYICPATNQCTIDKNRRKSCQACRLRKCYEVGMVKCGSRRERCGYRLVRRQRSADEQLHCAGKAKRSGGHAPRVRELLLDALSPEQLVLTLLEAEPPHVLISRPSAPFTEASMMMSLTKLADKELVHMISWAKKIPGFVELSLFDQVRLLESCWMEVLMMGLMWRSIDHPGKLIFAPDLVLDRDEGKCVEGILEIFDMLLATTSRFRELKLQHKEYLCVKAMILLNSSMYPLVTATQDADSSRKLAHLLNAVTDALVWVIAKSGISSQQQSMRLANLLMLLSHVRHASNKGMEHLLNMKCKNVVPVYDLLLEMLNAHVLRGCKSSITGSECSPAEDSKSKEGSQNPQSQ
# Test: OT_ER_ERaERb_0480: Odyssey Thera (OT) 8-hour HEK293T Protein-Complementation Assay for Estrogen Receptor-alpha/-beta Heterodimer (AID 2283352)
# Method in brief: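 Compound added to HEK293T cells carrying split-reporter-tagged ER-alpha and ER-beta LBDs, incubated 8 hours, then imaged by laser scanning cytometer. Signal rise in nucleus, or nucleus and cytoplasm, over vehicle was fitted in the positive direction.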
SMILES,outcome,AC50
CC(C)N1C(=O)N(c2ccccc2)CSC1=NC(C)(C)C,inactive,
CC1(C)CCC(=Cc2ccc(Cl)cc2)C1(O)Cn1cncn1 (stereo not drawn),inactive,
COCc1cnc(C2=NC(C)(C(C)C)C(=O)N2)c(C(=O)O)c1 (stereo not drawn),inactive,
C=C(C)CN(CC)c1c([N+](=O)[O-])cc(C(F)(F)F)cc1[N+](=O)[O-],,50 µM (active)
CN/C(=N\[N+](=O)[O-])NCc1cnc(Cl)s1,inactive,
Clc1cccc(C(Cl)(Cl)Cl)n1,inactive,
C=CCOC(=O)C(C)(C)OC(=O)c1cc(-n2c(=O)cc(C(F)(F)F)n(C)c2=O)ccc1Cl,inactive,
CCCC(=NOCC)C1=C(O)CC(CC(C)SCC)CC1=O (stereo not drawn),inactive,
CCSC(=O)N1CCCCCC1,inactive,
Cc1cnc(C2=NC(C)(C(C)C)C(=O)N2)c(C(=O)O)c1 (stereo not drawn),inactive,
CC(C)Nc1nc(Cl)nc(NC(C)C)n1,inactive,
CCOc1nc(C(Cl)(Cl)Cl)ns1,inactive,
CS(=O)(=O)c1ccc(C(=O)C2C(=O)CCCC2=O)c([N+](=O)[O-])c1,inactive,
COC(=O)NC(=S)Nc1ccccc1NC(=S)NC(=O)OC,inactive,
Nc1c(Cl)c(F)nc(OCC(=O)O)c1Cl,inactive,
COc1cc(Cl)c(OC)cc1Cl,inactive,
COP(=O)(OC)O/C(C)=C/C(=O)N(C)C,inactive,
Nc1c(Cl)c(Cl)nc(C(=O)O)c1Cl,inactive,
O=C(O)c1c(Cl)ccc2cc(Cl)cnc12,inactive,
CCC(C)n1c(=O)[nH]c(C)c(Br)c1=O (stereo not drawn),inactive,
CC1(C)CON(Cc2ccccc2Cl)C1=O,inactive,
CCOc1nc(F)cc2nc(S(=O)(=O)Nc3c(Cl)cccc3Cl)nn12,inactive,
COC(=O)NS(=O)(=O)c1ccc(N)cc1,inactive,
CCOc1cc(C(C)(C)C)ccc1C1COC(c2c(F)cccc2F)=N1 (stereo not drawn),inactive,
COc1cc(OC)nc(NC(=O)NS(=O)(=O)c2ncccc2OCC(F)(F)F)n1,inactive,
CS(=O)(=O)c1cc(C(F)(F)F)ccc1C(=O)c1cnoc1C1CC1,inactive,
CNC(=O)N(C)c1nnc(C(C)(C)C)s1,inactive,

# Molecular target: Androgen Receptor/SRC-1 Co-activator, AR (gene 367) (UniProt P10275)
# Sequence (P10275 whole entry, looked up): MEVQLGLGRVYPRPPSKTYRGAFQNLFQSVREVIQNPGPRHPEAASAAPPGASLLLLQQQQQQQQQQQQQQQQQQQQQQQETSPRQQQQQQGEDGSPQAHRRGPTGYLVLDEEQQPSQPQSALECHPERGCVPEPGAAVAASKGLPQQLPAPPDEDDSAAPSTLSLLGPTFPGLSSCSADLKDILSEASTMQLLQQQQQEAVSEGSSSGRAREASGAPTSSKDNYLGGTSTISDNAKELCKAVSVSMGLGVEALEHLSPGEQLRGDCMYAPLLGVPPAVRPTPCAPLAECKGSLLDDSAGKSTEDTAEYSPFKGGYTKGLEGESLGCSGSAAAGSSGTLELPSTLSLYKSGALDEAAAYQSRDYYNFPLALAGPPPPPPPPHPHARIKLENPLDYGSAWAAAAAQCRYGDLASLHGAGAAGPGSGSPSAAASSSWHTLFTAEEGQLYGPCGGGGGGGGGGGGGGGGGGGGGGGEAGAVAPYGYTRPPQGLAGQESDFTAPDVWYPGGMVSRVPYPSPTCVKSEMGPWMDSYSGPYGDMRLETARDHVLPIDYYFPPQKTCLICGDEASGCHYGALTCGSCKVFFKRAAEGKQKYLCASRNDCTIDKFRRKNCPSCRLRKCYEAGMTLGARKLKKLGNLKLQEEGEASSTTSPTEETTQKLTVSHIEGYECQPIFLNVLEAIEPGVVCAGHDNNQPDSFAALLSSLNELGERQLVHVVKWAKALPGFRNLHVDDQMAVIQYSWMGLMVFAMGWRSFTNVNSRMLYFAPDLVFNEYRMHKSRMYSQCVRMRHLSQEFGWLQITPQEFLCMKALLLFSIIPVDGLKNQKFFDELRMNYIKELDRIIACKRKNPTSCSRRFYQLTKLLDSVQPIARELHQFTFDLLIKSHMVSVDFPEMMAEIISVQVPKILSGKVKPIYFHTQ
# Test: OT_AR_ARSRC1_0960: Odyssey Thera (OT) 16-hour HEK293T Protein-Complementation Assay for Androgen Receptor/SRC-1 Co-activator (AID 2283353);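 note: actives raise the signal above DMSO so potency reflects increased AR and SRC-1 complex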
# Method in brief: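 Interaction of AR with SRC-1 was followed by YFP fragment complementation in HEK293T cells after 16 h of dosing. Gain of nuclear-over-cytoplasmic 488 nm fluorescence against DMSO controls defined activity.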
SMILES,AC50,outcome
CC(C)N1C(=O)N(c2ccccc2)CSC1=NC(C)(C)C,62.9 µM (active),
CC1(C)CCC(=Cc2ccc(Cl)cc2)C1(O)Cn1cncn1 (stereo not drawn),16.3 µM (active),
COCc1cnc(C2=NC(C)(C(C)C)C(=O)N2)c(C(=O)O)c1 (stereo not drawn),,inactive
Clc1cccc(C(Cl)(Cl)Cl)n1,,inactive
Cc1cnc(C2=NC(C)(C(C)C)C(=O)N2)c(C(=O)O)c1 (stereo not drawn),,inactive
Nc1c(Cl)c(F)nc(OCC(=O)O)c1Cl,,inactive
CCOc1cc(C(C)(C)C)ccc1C1COC(c2c(F)cccc2F)=N1 (stereo not drawn),20.1 µM (active),
